Source: PubChem BioAssay (EPA / NIEHS)
Calls of active or inactive are those of the source. Rule for the calls: active = hit-call score of the fitted dose curve at least 0.9, where 1 is the maximum; inactive = score below 0.9.

Assays:
Details in all cases: mRNA level, 48 h; actives raise or lower the signal
[1] = read-out: Cytochrome P450 (CYP1A2), CYP1A2 (gene 1544); assay: LTEA_HepaRG_CYP1A2: Life Technologies and Expression Analysis (LTEA) Assay for Cytochrome P450 (CYP1A2) using HepaRG (AID 2283479);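 for AC50: TaqMan qRT-PCR transcript level normalized to ACTB GAPDH and POLR2A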
Outline: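 CYP1A2 transcript measured by TaqMan qRT-PCR against three housekeeping genes after 48-hour chemical exposure of HepaRG cells. Eight-point half-log series topping at 100 uM in 0.5% DMSO, duplicates; gain or loss fitted relative to vehicle.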

[2] = read-out: cysteine-aspartic acid protease (CASP8), CASP8 (gene 841); assay: LTEA_HepaRG_CASP8: Life Technologies and Expression Analysis (LTEA) Assay for cysteine-aspartic acid protease (CASP8) using HepaRG (AID 2283480)
Outline: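 HepaRG, 48 h exposure, duplicate wells; 8 conc, half-log from 100 uM, 0.5% DMSO. Serum-free induction medium. CASP8 mRNA by TaqMan qRT-PCR, norm. ACTB/GAPDH/POLR2A; gain/loss fitted vs DMSO.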

[3] = read-out: Cytochrome P450 (CYP2B6), CYP2B6 (gene 1555); assay: LTEA_HepaRG_CYP2B6: Life Technologies and Expression Analysis (LTEA) Assay for Cytochrome P450 (CYP2B6) using HepaRG (AID 2283481)
Outline: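 CYP2B6 transcript level quantified by qRT-PCR against three housekeeping genes, fitted bidirectionally relative to DMSO. HepaRG cultures received chemicals for 48 h, 8-point half-log series from 100 uM in 0.5% DMSO, duplicate wells, serum-free induction medium.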

[4] = read-out: Cytochrome P450 2C19 (Homo sapiens) (UniProt P33261); assay: LTEA_HepaRG_CYP2C19: Life Technologies and Expression Analysis (LTEA) Assay for CYP2C19 using HepaRG (AID 2283482)
Outline: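 CYP2C19 transcript levels by qRT-PCR, normalized to three housekeeping genes, in HepaRG cells after 48 h chemical exposure. Eight-point half-log series topping at 100 uM, 0.5% DMSO vehicle. Increases and decreases both fitted against DMSO.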

CYP2C8 (gene 1558) = assay: LTEA_HepaRG_CYP2C8: Life Technologies and Expression Analysis (LTEA) Assay for CYP2C8 using HepaRG (AID 2283483)
Outline: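 CYP2C8 mRNA induction or loss, by qRT-PCR normalized to ACTB/GAPDH/POLR2A, is read in HepaRG cells after 48 h treatment. Concentrations run from 100 uM down in half-log dilutions, with 0.5% DMSO as vehicle and baseline.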

CYP2C9 (gene 1559) = assay: LTEA_HepaRG_CYP2C9: Life Technologies and Expression Analysis (LTEA) Assay for CYP2C9 using HepaRG (AID 2283484)
Outline: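 Cells plated 48 h, switched to serum-free induction medium, then treated in duplicate for 48 h at eight concentrations (max 100 uM, 0.5% DMSO). RNA then analysed by qRT-PCR for CYP2C9; curves fitted in both directions relative to DMSO.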

CYP4A11 (gene 1579) = assay: LTEA_HepaRG_CYP4A11: Life Technologies and Expression Analysis (LTEA) Assay for CYP4A11 using HepaRG (AID 2283486)
Outline: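 Readout is CYP4A11 transcript level by qRT-PCR, normalized to three housekeeping genes and fitted bidirectionally against 0.5% DMSO. Human HepaRG cells were treated 48 h, in duplicate, with an 8-point half-log series topping at 100 uM.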

[5] = read-out: Cytochrome P450 3A4 (Homo sapiens) (UniProt P08684); assay: LTEA_HepaRG_CYP3A4: Life Technologies and Expression Analysis (LTEA) Assay for CYP3A4 using HepaRG (AID 2283487)
Outline: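 HepaRG, 48 h exposure, 8-pt CRC from 100 uM (half-log), 0.5% DMSO, duplicates; serum-free induction medium. Readout: CYP3A4 mRNA, qRT-PCR, ACTB/GAPDH/POLR2A normalization. Bidirectional fit vs DMSO.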

[6] = read-out: DNA damage-inducible transcript 3 (DDIT3), DDIT3 (gene 1649); assay: LTEA_HepaRG_DDIT3: Life Technologies and Expression Analysis (LTEA) Assay for DNA damage-inducible transcript 3 (DDIT3) using HepaRG (AID 2283488)
Outline: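 Changes in DDIT3 transcript, in either direction relative to 0.5% DMSO vehicle, were quantified by TaqMan qRT-PCR after 48 h chemical exposure of HepaRG cells at 8 concentrations, maximum 100 uM.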

[7] = read-out: Pro-epidermal growth factor (Homo sapiens) (UniProt P01133); assay: LTEA_HepaRG_EGF: Life Technologies and Expression Analysis (LTEA) Assay for Epidermal growth factor (EGF) using HepaRG (AID 2283489)
Outline: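 EGF transcript measured by Fluidigm TaqMan qRT-PCR with three housekeeping genes for normalization, 48 h after dosing HepaRG cultures in duplicate (top 100 uM, half-log steps, 0.5% DMSO vehicle). Gain or loss relative to DMSO fitted.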

[8] = read-out: Early growth response protein 1 (EGR1) transcription factor, EGR1 (gene 1958); assay: LTEA_HepaRG_EGR1: Life Technologies and Expression Analysis (LTEA) Assay for Early growth response protein 1 (EGR1) transcription factor using HepaRG (AID 2283490)
Outline: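 Read-out is EGR1 mRNA level by qRT-PCR, normalized to three housekeeping genes and analysed for gain or loss of signal against 0.5% DMSO. Source cells: human HepaRG, treated 48 h at up to 100 uM in half-log dilutions.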

[9] = read-out: Ezrin (EZR), EZR (gene 7430); assay: LTEA_HepaRG_EZR: Life Technologies and Expression Analysis (LTEA) Assay for Ezrin (EZR) using HepaRG (AID 2283491)
Outline: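 Read-out is EZR transcript level by qRT-PCR, normalized to three housekeeping genes and fitted bidirectionally against the DMSO control. Human HepaRG cells received test chemicals for 48 h at eight half-log concentrations up to 100 uM in 0.5% DMSO.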

CYP3A5 (gene 1577) = assay: LTEA_HepaRG_CYP3A5: Life Technologies and Expression Analysis (LTEA) Assay for CYP3A5 using HepaRG (AID 2283493)
Outline: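 mRNA induction or loss of CYP3A5 assessed in HepaRG after 48 h dosing, 100 uM top concentration, duplicate wells; TaqMan qRT-PCR with ACTB, GAPDH, POLR2A normalization; 0.5% DMSO as negative control.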

[10] = read-out: Fatty Acid-Binding Protein 1 (FABP1), FABP1 (gene 2168); assay: LTEA_HepaRG_FABP1: Life Technologies and Expression Analysis (LTEA) Assay for Fatty Acid-Binding Protein 1 (FABP1) using HepaRG (AID 2283494)
Outline: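 HepaRG, 48 h post-plating switched to serum-free induction medium, then dosed 48 h (duplicate, 8 pts, ≤100 uM, 0.5% DMSO). RNA → Fluidigm TaqMan qRT-PCR, FABP1 normed to ACTB/GAPDH/POLR2A. Bidirectional curve fit vs DMSO.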

[11] = read-out: Cytochrome P450 4A22 (Homo sapiens) (UniProt Q5TCH4); assay: LTEA_HepaRG_CYP4A22: Life Technologies and Expression Analysis (LTEA) Assay for Cytochrome P450 4A22 (CYP4A22) using HepaRG (AID 2283495)
Outline: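 Gene expression measured by qRT-PCR against three housekeeping genes (ACTB, GAPDH, POLR2A), with gain or loss fitted relative to 0.5% DMSO vehicle. HepaRG cultures received 48 h chemical treatment, top concentration 100 uM, half-log steps, duplicate wells.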

[12] = read-out: Cytochrome P450 7A1 (Homo sapiens) (UniProt P22680); assay: LTEA_HepaRG_CYP7A1: Life Technologies and Expression Analysis (LTEA) Assay for Cytochrome P450 7A1 (CYP7A1) using HepaRG (AID 2283496)
Outline: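 Gene expression endpoint in human HepaRG liver cells treated for 48 h with test chemicals (up to 100 uM, 0.5% DMSO). Values come from bidirectional concentration-response fitting versus DMSO.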

[13] = read-out: Glutathione S-Transferase (GSTA2), GSTA2 (gene 2939); assay: LTEA_HepaRG_GSTA2: Life Technologies and Expression Analysis (LTEA) Assay for Glutathione S-Transferase (GSTA2) using HepaRG (AID 2283497)
Outline: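 HepaRG, 48 h dosing, 8-pt half-log CRC from 100 uM, 0.5% DMSO vehicle, n=2; RNA → Fluidigm TaqMan qRT-PCR; GSTA2 vs ACTB/GAPDH/POLR2A; gain/loss fit vs DMSO.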

[14] = read-out: Glutamate-cysteine ligase catalytic (GCLC), GCLC (gene 2729); assay: LTEA_HepaRG_GCLC: Life Technologies and Expression Analysis (LTEA) Assay for Glutamate-cysteine ligase catalytic (GCLC) using HepaRG (AID 2283498)
Outline: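 Read-out is GCLC transcript level by Fluidigm-based TaqMan qRT-PCR, normalized to three housekeeping genes and fitted in both directions relative to 0.5% DMSO. Human HepaRG cells received chemicals for 48 h, up to 100 uM.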

CYP2E1 (gene 1571) = assay: LTEA_HepaRG_CYP2E1: Life Technologies and Expression Analysis (LTEA) Assay for CYP2E1 using HepaRG (AID 2283485)
Outline: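 Differentiated HepaRG cells were treated in duplicate for 48 h with chemicals in 0.5% DMSO, from 100 uM downward in half-log dilutions. RNA was then analysed by qRT-PCR for CYP2E1 induction or loss.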

[15] = read-out: Cytochrome P450 3A7 (Homo sapiens) (UniProt P24462); assay: LTEA_HepaRG_CYP3A7: Life Technologies and Expression Analysis (LTEA) Assay for CYP3A7 using HepaRG (AID 2283492)
Outline: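 CYP3A7 transcript measured by qRT-PCR (ACTB, GAPDH, POLR2A normalization) after 48 h chemical exposure of HepaRG cells in duplicate. Eight half-log concentrations, maximum 100 uM, 0.5% DMSO vehicle; bidirectional curve fitting against DMSO baseline.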

Measured: AC50

Cytochrome P450 3A4 (Homo sapiens), sequence (P08684 whole entry, looked up): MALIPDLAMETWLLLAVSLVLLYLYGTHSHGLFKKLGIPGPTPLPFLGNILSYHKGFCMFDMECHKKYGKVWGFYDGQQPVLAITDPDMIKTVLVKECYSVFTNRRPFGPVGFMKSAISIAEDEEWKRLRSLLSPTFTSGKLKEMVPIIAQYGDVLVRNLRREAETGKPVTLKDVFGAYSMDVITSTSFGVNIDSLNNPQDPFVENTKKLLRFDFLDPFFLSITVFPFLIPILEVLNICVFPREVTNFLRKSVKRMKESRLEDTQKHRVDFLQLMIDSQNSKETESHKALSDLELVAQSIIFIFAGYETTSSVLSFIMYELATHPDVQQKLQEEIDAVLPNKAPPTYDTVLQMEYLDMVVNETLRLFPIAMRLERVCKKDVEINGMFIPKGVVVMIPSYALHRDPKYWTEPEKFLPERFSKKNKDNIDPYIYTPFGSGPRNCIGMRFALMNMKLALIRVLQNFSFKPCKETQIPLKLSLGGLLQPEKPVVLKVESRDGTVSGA
Cytochrome P450 2C19 (Homo sapiens), sequence (P33261 whole entry, looked up): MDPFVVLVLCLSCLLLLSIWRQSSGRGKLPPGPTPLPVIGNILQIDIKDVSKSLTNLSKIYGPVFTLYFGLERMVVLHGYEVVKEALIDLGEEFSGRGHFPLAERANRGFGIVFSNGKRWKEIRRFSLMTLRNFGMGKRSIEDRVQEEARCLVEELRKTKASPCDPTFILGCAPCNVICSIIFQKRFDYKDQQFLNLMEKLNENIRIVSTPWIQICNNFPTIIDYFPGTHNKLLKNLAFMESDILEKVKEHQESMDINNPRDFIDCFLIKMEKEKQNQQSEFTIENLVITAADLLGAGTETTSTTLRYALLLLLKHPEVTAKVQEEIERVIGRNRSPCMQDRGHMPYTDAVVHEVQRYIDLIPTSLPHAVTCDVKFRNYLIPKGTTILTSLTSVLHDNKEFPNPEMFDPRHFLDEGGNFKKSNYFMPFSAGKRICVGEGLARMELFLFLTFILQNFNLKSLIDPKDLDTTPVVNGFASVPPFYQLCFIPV
Cytochrome P450 3A7 (Homo sapiens), sequence (P24462 whole entry, looked up): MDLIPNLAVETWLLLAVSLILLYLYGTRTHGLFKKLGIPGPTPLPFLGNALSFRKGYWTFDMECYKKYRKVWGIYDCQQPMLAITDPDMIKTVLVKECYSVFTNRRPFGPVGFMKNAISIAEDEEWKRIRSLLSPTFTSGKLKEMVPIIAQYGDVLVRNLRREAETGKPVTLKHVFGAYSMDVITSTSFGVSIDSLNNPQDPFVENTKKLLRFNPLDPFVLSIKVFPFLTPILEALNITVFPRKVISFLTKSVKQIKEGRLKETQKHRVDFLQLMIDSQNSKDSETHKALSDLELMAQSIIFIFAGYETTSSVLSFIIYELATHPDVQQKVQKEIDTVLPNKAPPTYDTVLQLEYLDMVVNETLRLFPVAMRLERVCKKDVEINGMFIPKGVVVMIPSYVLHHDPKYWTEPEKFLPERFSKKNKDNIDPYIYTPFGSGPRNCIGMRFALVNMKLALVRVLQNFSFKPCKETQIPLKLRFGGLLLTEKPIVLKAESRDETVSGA

COc1ccc(/C=C/S(=O)(=O)NC(=O)c2ccc(C)cc2Cl)cc1
active: [3] 89.8 µM | [13] 80.8 µM
not listed: CYP2E1 (gene 1571) | [15]
inactive: all other assays above

Nc1nc2ncc(CNc3ccc(C(=O)N[C@@H](CCC(=O)O)C(=O)O)cc3)nc2c(=O)[nH]1
inactive: all assays above

CCN(C(=O)c1cc(C)cc(OC[C@H](C)Nc2ccncc2)c1)C(C)C
active: [1] 12.7 µM | [3] 7.91 µM | [4] 8.16 µM | CYP2C8 (gene 1558) 58.4 µM | CYP2C9 (gene 1559) 56.6 µM | CYP4A11 (gene 1579) 33.8 µM | [5] 8.63 µM | [6] 48 µM | [15] 8.43 µM | [10] 2.25 µM | [11] 33.8 µM | [12] 50.5 µM
inactive: [2] | [8] | [9] | CYP3A5 (gene 1577) | [13] | [14]
